25 compounds from PubChem BioAssay (NCATS) can be followed below.

The structures appear in SMILES notation. Inconclusive results are not listed. Values without a mark were called inactive. Active and inactive are the calls of the source. Calls follow the shape of the dose curve; as a rule, active = well fitted curve in the direction sought with a large enough effect; inconclusive = small, poorly fitted or top-dose-only effect, or another doubt; inactive = no such curve, though single readings can be large; an effect the other way counts as inactive or inconclusive.

Test [1] addresses Cellular tumor antigen p53 (Homo sapiens) (UniProt P04637). In words: Primary qHTS for small molecule compounds that upregulate eGFP-tagged delta133p53alpha (in N-terminal) cells. (AID 2060322). Also: nearly all actives have a fitted effect of over 75% in size. Also: potency is read from the fitted curve at half-maximal effect.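 As to activation: cells pre-induced with doxycycline then dosed without doxycycline; 0% = DMSO vehicle and 100% = reference activator.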 Particulars: NCI-H358 eGFP-delta133p53alpha fluorescence, 24 h; activation: stronger effect = higher value. Put shortly:
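NCI-H358 cells pre-induced 24 h with 10 ng/ml doxycycline for eGFP-delta133p53alpha, plated dox-free and exposed 24 h at 37C to titrated compounds. Fixed, Hoechst-stained; gated GFP peak intensity by laser scanning cytometry, normalized to DMSO (0%) and 57.5 uM 5-azacytidine (100%).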

Test [2] has as its target Aldehyde dehydrogenase, mitochondrial (Homo sapiens) (UniProt P05091). Put plainly: qHTS for Inhibitors of the Aldehyde Dehydrogenase Family (ALDH2) Primary screen (AID 2061308).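 Also: plate controls were vehicle for no effect and reference inhibitor for full effect; nearly all actives have a fitted effect of over 55% in size.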 The note with it: ALDH2 enzyme inhibition qHTS, 1536-well; series mostly up to 56 µM. On the technique in general: In qHTS, concentration-response curves come from the screen itself.
The target in test [3] is Retinaldehyde dehydrogenase 3 (Homo sapiens) (UniProt P47895). Put plainly: qHTS for Inhibitors of the Aldehyde Dehydrogenase Family (ALDH1A3) Primary screen (AID 2061315).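 Also: plate controls were DMSO vehicle for no effect and reference inhibitor for full effect.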 The note with it: ALDH inhibition qHTS; series mostly up to 56 µM.

Sequence of Cellular tumor antigen p53 (Homo sapiens) (P04637 whole entry, looked up): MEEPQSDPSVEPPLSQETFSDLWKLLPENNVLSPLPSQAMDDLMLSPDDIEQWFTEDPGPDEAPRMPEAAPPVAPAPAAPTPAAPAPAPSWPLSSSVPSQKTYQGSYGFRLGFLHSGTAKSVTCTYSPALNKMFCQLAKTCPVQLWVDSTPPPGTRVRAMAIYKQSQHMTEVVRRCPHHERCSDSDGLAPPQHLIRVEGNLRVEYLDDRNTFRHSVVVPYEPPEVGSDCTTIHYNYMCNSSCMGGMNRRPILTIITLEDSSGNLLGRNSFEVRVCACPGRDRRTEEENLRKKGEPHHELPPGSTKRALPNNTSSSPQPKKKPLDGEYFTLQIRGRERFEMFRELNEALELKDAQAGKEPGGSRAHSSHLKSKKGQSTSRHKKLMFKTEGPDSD

For the compound `C[C@@H]1CCC2C(C)(C)[C@H](O)[C@H](O)C[C@]2(C)[C@@]12Cc1c(O)cc3c(c1O2)CN(CCCC(=O)O)C3=O` (stereo not given in full), the activation in test [1] was -3.05%. Moreover, the Potency entry in test [2] and in test [3] was “inactive” in each case.

Take `C=C(CCC1C(C)(O)CCC2C(C)(C)C(O)CCC12C)C(O)CO` (stereo not given): the activation in test [1] is -7.14%. For the same compound, the Potency result in test [2] and in test [3] was “inactive” each time.

On to `Cc1ccc(C)c(S(=O)(=O)n2cnc3ccccc32)c1`, for which the activation in test [1] was 1%. Further, the Potency result in test [2] and in test [3] was “inactive” each time.

On to `CC(C)=CCC/C(C)=C/CCC1(C)Oc2c(c(O)cc3c2CN(C(CCC(=O)O)C(=O)O)C3=O)CC1O` (stereo not given), for which, in test [1], the activation was -13.7%. The Potency result in test [2] and in test [3] was “inactive” throughout.

In the case of `CC(=O)Nc1ccc(S(=O)(=O)Nc2cc(C)on2)cc1`, the activation in test [1] is 11.9%. In addition, the Potency result in test [2] and in test [3] was “inactive” each time.

For the compound `CC(C)=CCC/C(C)=C/COCC1OC(n2ccc(=O)[nH]c2=O)C(O)C1O` (stereo not given), in test [1], the activation is 17%. For the same compound, the Potency entry in test [2] and in test [3] was “inactive” throughout.

Take `[N-]=[N+]=N[C@]1(CO)O[C@@H](n2ccc(=O)[nH]c2=O)[C@@H](O)[C@@H]1O`: the activation in test [1] is 7%. Besides, the Potency result in test [2] and in test [3] was “inactive” throughout.

Consider `C/C(=C/CO)CCC1C(C)CCC2C(C)(C)CCCC12C` (stereo not given), for which the activation in test [1] is -9.92%. The Potency entry in test [2] and in test [3] was “inactive” throughout.

In the case of `CC(=O)OC1CCC2(C)C(CCC3(C)C2CC=C2C4CC(C)(C)CCC4(C)CCC23C)C1(C)C(=O)O` (stereo not given), the activation in test [1] was 27.7%. Besides, the Potency result in test [2] and in test [3] was “inactive” each time.

As for `CCC(C)C(C(=O)O)N1Cc2c(OCC=C(C)C)c(C)c(OC)c(C(=O)O)c2C1=O` (stereo not given), the activation in test [1] was 5.34%. In addition, the Potency entry in test [2] and in test [3] was “inactive” in each case.

For the compound `COC(=O)CC(C)(O)CC(=O)OCc1ccc(O[C@@H]2O[C@H](CO)[C@@H](O)[C@H](O)[C@H]2O)cc1` (stereo not given in full), the activation in test [1] was -5.34%. The Potency result in test [2] and in test [3] was “inactive” each time.

In the case of `C=C1C(=O)OC2CC(COC(=O)C(C)C)=C(C(C)CCCOC(C)=O)[C@@H](OC(C)=O)C12` (stereo not given in full), in test [1], the activation was 6.87%. In addition, the Potency entry in test [2] and in test [3] was “inactive” in each case.

As to `CCC(C)(O)C(O)C(=O)OCc1ccc(O[C@@H]2O[C@H](CO)[C@@H](O)[C@H](O)[C@H]2O)c(OC)c1` (stereo not given in full), the activation in test [1] is -5.36%. Moreover, the Potency entry in test [2] and in test [3] was “inactive” each time.

Regarding `C=C1CC[C@@H]2[C@](C)(CO)[C@H](O)CC[C@@]2(C)[C@@H]1C/C=C1/C(=O)OC[C@@H]1O`, the Potency in test [1] is 11.7 µM (active). Moreover, the Potency result in test [2] and in test [3] was “inactive” throughout.

Consider `COc1ccccc1-c1cc(Nc2cccc(CS(N)(=O)=O)c2)ncn1`, for which, in test [1], the Potency was 8.49 µM (active). For the same compound, the Potency entry in test [2] and in test [3] was “inactive” in each case.

For `CN1C(=O)c2ccccc2-n2c(nc3ccccc3c2=O)[C@@]12O[C@H]2c1ccccc1`, in test [1], the activation is 13%. Further, the Potency result in test [2] and in test [3] was “inactive” throughout.

For the compound `C=CC(C)(O)CC/C=C(/C)C(=O)OC1C(OC2OCC(OC3OC(CO)C(O)C(O)C3O)C(OC3OCC(O)C(OC4OC(C)C(O)C(O)C4O)C3O)C2O)COC(OC(=O)C23CCC(C)(C)CC2C2=CCC4C5(C)CCC(OC6OC(CO)C(OC7OC(CO)C(O)C(OC8OCC(O)C(O)C8O)C7O)C(O)C6O)C(C)(C)C5CCC4(C)C2(C)CC3O)C1O` (stereo not given), the activation in test [1] was -12.2%. Besides, the activity change, negative = inhibition was 0.572% [at 11.2 µM] in test [2] and 8.04% [at 11.2 µM] in test [3].

For `CC1CCCC2OC2C(=O)c2c(O)cc(O)cc2CC(=O)O1` (stereo not given), in test [1], the activation is 16%. Further, the Potency entry in test [2] and in test [3] was “inactive” in each case.

Regarding `COC(=O)/C=C/C12COC(C)(C)C1C(O)C(OC(C)=O)C1(C)C2CCC2(C)C(c3ccoc3)OC(=O)C3OC321` (stereo not given), in test [1], the activation is 11.5%. Further, the Potency entry in test [2] and in test [3] was “inactive” throughout.

On to `CCC(C)(C)C1CCc2c(sc(NC(=O)c3ccc(Br)cc3)c2C#N)C1` (stereo not given), for which, in test [1], the activation was -0.333%. Moreover, the Potency result in test [2] and in test [3] was “inactive” each time.

Regarding `CC1(C)NC2N(C1=O)c1ccccc1C2(O)CC(C(=O)O)n1cnc2ccccc2c1=O` (stereo not given), the activation in test [1] is -9.16%. For the same compound, the Potency result in test [2] and in test [3] was “inactive” in each case.

As for `CC1(C)C2CCC(CO[C@@H]3O[C@H](CO[C@@H]4OC[C@](O)(CO)[C@H]4O)[C@@H](O)[C@H](O)[C@H]3O)C1C2` (stereo not given in full), in test [1], the activation is -5.34%. Besides, the Potency entry in test [2] and in test [3] was “inactive” each time.

As for `CC(C)(C)Oc1ccc(OCC2Cc3ccccc3CN2C(=O)c2cccc3ccccc23)cc1` (stereo not given), in test [1], the activation was -10.5%. Moreover, the Potency result in test [2] and in test [3] was “inactive” each time.

Regarding `C[C@H]1[C@H](C)CC[C@]2(C(=O)OC3OC(CO)C(O)C(O)C3O)CC[C@]3(C(=O)O)C(=CCC4[C@@]5(C)CC[C@H](O[C@@H]6O[C@@H](C)[C@H](OC7OC(CO)C(O)C(O)C7O)[C@@H](O)[C@H]6O)C(C)(C)C5CC[C@]43C)[C@H]12` (stereo not given in full), the activation in test [1] is -9.92%. In addition, the Potency entry in test [2] and in test [3] was “inactive” in each case.

As to `C[C@H](NC(=O)C(C)(C)Oc1ccc(C(F)(F)F)cn1)[C@@H](Cc1ccc(Cl)cc1)c1cccc(C#N)c1`, in test [1], the activation was 5.36%. In addition, the Potency entry in test [2] and in test [3] was “inactive” throughout.
